Only some compounds are listed: those with a hit (about 9.5% of all), similar ones and a draw of the others.
Pf growth 96h: inhibits malaria parasite growth, 96 h. P. falciparum luciferase reporter growth, 96 h. Potency, µM (titrated, usually from 28.7 µM), inactives show top-dose activity change, negative = inhibition, most hits filed as inhibitors. hit rate 6.9% among 320,000; note: % is set by controls: 0 for no effect and ±100 for the full control effect
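96 h incubation, 37 C, 5% CO2, of luciferase-reporter P. falciparum-infected RBCs (2% hematocrit, 0.05% parasitemia final) with test compounds; endpoint luminescence.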
SARS PLP yeast: blocks SARS-CoV papain-like protease in a yeast assay; S. cerevisiae expressing SARS-CoV PLpro, growth rescue; Potency, µM (series often up to 32.9 µM), for inactives: at the highest dose activity, positive = growth rescue, actives largely listed as activators; hit rate 0.19% among 330,000; AID 485353; calls by dose curve; note: 0% is about no effect; nearly all actives have a fitted effect of over 55% in size
RE007 growth inh: less growth of the S. pombe RE007 Vpr strain. S. pombe RE007 Vpr strain, BacTiter-Glo ATP luminescence, 24 h. Potency, µM (titrated, usually from 92.2 µM), for the others: at the highest dose activity change, negative = less growth, actives largely listed as inhibitors. hit rate 0.21% among 360,000. AID 651644; active = well fitted falling curve with a large enough effect; inconclusive = small, poorly fitted or top-dose-only effect; inactive = no such curve, though single readings can be large or run the other way; note: % is set by controls: 0 for no effect and ±100 for the full control effect; nearly all actives have a fitted effect of over 50% in size
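Fission yeast RE007 carrying one integrated HIV-1 vpr copy, seeded at OD 0.01 in PMG+AL medium with 23 nL pinned compound. Grown 24 h at 30 degrees; viability read by BacTiter-Glo luminescence after 5 min.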
Pf growth 48h: P. falciparum growth inhibition at 48 hours (one generation) | P. falciparum luciferase growth in erythrocytes, 48 h | Potency, µM (highest dose often 28.7 µM), for the others: at the highest dose activity change, negative = inhibition, hits mostly inhibitors | hit rate 5.9% among 310,000 | AID 504832; note: % is set by controls: 0 for no effect and ±100 for the full control effect
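Compounds are pin-transferred into medium, infected erythrocytes (2% hematocrit, 0.1% parasitemia final) are added, and plates sit one parasite generation at 37 C in 5% CO2. Detection reagent is then added and luminescence measured.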
NS1 function inh: influenza NS1 inhibition; Potency, µM (doses to about 46.1 µM), inactives show top-dose activity, positive = more growth; hit rate 0.4% among 270,000; calls by dose curve; note: actives are rising curves; nearly all actives have a fitted effect of over 50% in size
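In this qHTS, NS1 from influenza A is expressed in budding yeast, where it slows growth. Cells are switched from glucose to 2% galactose medium (pH 6.0, -URA), treated with compound, and growth recovery is read at OD600.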
The depositor's hits bear a star; u = inconclusive; x = not tested or not shown; ! = not confirmed by another sample; [ ] = another dose, or the depositor's remark. Unless noted, calls come from the whole dose curve; as a rule, active = well fitted inhibition curve with a large enough effect; inconclusive = small, poorly fitted or top-dose-only effect, or another doubt; inactive = no such curve, though single readings can be large or run the other way. Potency is the fitted concentration of half-maximal effect.

SMILES	Pf growth 96h	SARS PLP yeast	RE007 growth inh	Pf growth 48h	NS1 function inh
C/C=C/C(=O)Nc1cccc(C2=NOC3(C2)C[C@H](C(N)=O)N(C(=O)c2ccccc2C(=O)c2ccccc2)C3)c1 (stereo partly specified)	12µM*	0%	x	9.3µM*	-6%
COc1cccc(C(=O)NC(Cc2ccccc2)c2ccc3c(c2)OCCCO3)c1 (stereo unspecified)	3.3µM*	4%	0%	x	-4%
CCn1c(CSc2ncccn2)nnc1SCC(=O)N1CCc2ccccc21	4.7µM*	5%	-9%	u	-5%
N#Cc1ccc(C23CC4(C2)[C@H](CN(Cc2cccnc2)[C@@H]4c2ccccc2)C3c2ccccc2)cc1 (stereo partly specified)	3.7µM*	-11%	9%	4.1µM*	0%
CCOC(=O)c1cc2sc(C)cc2n1CC(=O)Nc1ccc2c(c1)OCCO2	0.74µM*	-3%	-4%	-9%	-2%
O=C(CNS(=O)(=O)c1c(F)cccc1F)NC1CCCc2ccccc21 (stereo unspecified)	x	-1%	-8%	x	x
COc1ccc(C(=S)N2CCN(c3ccccc3C)CC2)cc1	8.3µM*	11%	11%	u	-33%
Cc1cccc(-n2ncc3c(NCc4ccccc4)ncnc32)c1	-4%	-22%	16%	47%	-21%
Cn1cc(S(=O)(=O)N2CCCC2)cc1C(=O)NCCc1ccccc1	2.6µM*	0%	7%	-13%	1%
O=C(NCC1CCOCC1)C1Cc2c(-c3ccccc3Oc3ccccc3)ccnc2O1 (stereo unspecified)	x	x	-1%	x	x
N#Cc1ccccc1S(=O)(=O)c1ccccc1C(=O)Nc1ccccc1	12%	-5%	-8%	2%	x
CCCC(=O)C1=C(O)C(C(=O)OC)C(C)(C)CC1=Nc1cccc2ccccc12 (stereo unspecified)	-27%	-27%	7%	5.2µM*	8%
COc1ccc(C(=O)C2CCCN(C(=O)COc3ccc(C(C)=O)cc3)C2)cc1F (stereo unspecified)	12µM*	0%	-4%	-13%	-3%
Cn1ncc2c(N3CCN(c4ccc(Cl)c(Cl)c4)CC3)ncnc21	u	0%	1%	9.3µM*	-1%
O=C(NCC(=O)N1CC(O)CC1C(=O)N1CC(O)CC1C(=O)OCc1ccccc1)OCc1ccccc1 (stereo unspecified)	11%	-2%	7%	9%	x
O=C(CN1C(=O)CSc2ccc(S(=O)(=O)N3CCCCC3)cc21)NCc1ccccc1	4.1µM*	-1%	2%	-15%	22%
CC(=O)OC1CC2CCC1(C)C2(C)C (stereo unspecified)	12%	x	x	-7%	x
Cc1cccnc1Nc1nc(-c2ccccn2)cs1	x	-13%	40µM*	u	-145%
COc1cc(NS(=O)(=O)c2ccc(NC(=O)COc3cccc(C)c3)cc2)nc(OC)n1	0%	2%	7%	27%	u
O=C(CCC(=O)N1CCSc2ccccc21)NC1CCCCC1	u	2%	0%	10%	23%
CCOC(=O)c1c(-c2ccccc2)csc1NC(=O)CSc1nnc(C)s1	u	-15%	-3%	2.9µM*	0%
O=C(CN1C(=O)CSc2ccc(S(=O)(=O)N3CCCCCC3)cc21)NCCc1ccccc1	x	x	-4%	x	x
COc1ccc(C2C(C(=O)N3CCN(c4ccccn4)CC3)CCC(=O)N2c2ccc(OC)cc2)cc1 (stereo unspecified)	9%	3%	-5%	-5%	2%
Cc1ccc(C(=O)NCCN2C3=NC[C@@H](Cc4ccccc4)N3C[C@H]2Cc2ccc(O)cc2)cc1Br	u	1%	-11%	9.3µM*	-2%
CCOC(=O)c1c(-c2ccc(C)o2)csc1NC(=S)NC(=O)c1ccccc1Br	7.4µM*	-3%	-1%	13µM*	u
SMILES	Pf growth 96h	SARS PLP yeast	RE007 growth inh	Pf growth 48h	NS1 function inh
CCOc1ccccc1NC(=O)C1CCN(c2ccc(S(=O)(=O)N3CCCC3)cc2)CC1	-23%[5.75 µM]	3%	1%	4.7µM*	-13%
COc1ccc(-c2c(-c3ccsc3)oc3c2C(O)CCC3)cn1 (stereo unspecified)	x	x	-6%	x	x
CN(C)CC/C=C1\c2cc(F)ccc2CSc2ccccc21	u	-4%	11%	13µM*	-6%
COc1ccc(N2CC(C(=O)N(C)CC(=O)Nc3ccc(Cl)c(C(F)(F)F)c3)CC2=O)c(OC)c1 (stereo unspecified)	13µM*	5%	18%	u	x
O=C(CCNS(=O)(=O)c1ccc(Br)cc1)NNC(=O)C1COc2ccccc2O1 (stereo unspecified)	x	10%	-6%	x	x
CCOC(=O)CNC(=O)CSc1nnc(-c2ccco2)n1Cc1ccco1	8.3µM*	1%	14%	39%	u
CCC(=O)Nc1c(C)nn(-c2ccc(C)c(C)c2)c1C	-16%	28%	-5%	-3%	-10%
O=C(CN1CCc2ccccc2C1)Nc1cc(S(=O)(=O)N2CCOCC2)ccc1N1CCOCC1	13µM*	0%	1%	u	-4%
CN(C)CCC1(C2=CCCC2)CC/C(=C/c2ccc(Cl)cc2)C1=O (stereo unspecified)	x	x	2%	x	x
CCC1(C)Cc2nc3[nH]c(=S)n(-c4ccccc4)c(=O)c3cc2CO1 (stereo unspecified)	7.4µM*	-16%	20%	-6%	9%
Cc1[nH]c2ccccc2c1C(=O)CN1CCN(C/C=C/c2ccccc2)CC1	u	-2%	-10%	8.3µM*	10%
Cc1cc(C)c2c(n1)sc1c(N3CCOCC3)ncnc12	x	x	x	x	-25%
COc1cc(OC)cc(-c2c(-c3cccs3)c3cc(-c4cccc5[nH]ccc45)ccc3n2C)c1	u	-3%	9%	2.3µM*	x
COc1cccc(CN2CCN(CCCc3ccccc3)C(CCO)C2)c1O (stereo unspecified)	7.4µM*	2%	0%	-25%	-2%
Nc1nc(CN2CCN(Cc3ccccc3)CC2)nc(N2CCCc3ccccc32)n1	-3%	-3%	-6%	u	5%
Cc1ccc(S(=O)(=O)NCCCCCC(=O)Nc2c(C)n(C)n(-c3ccccc3)c2=O)cc1	4%	-3%	-3%	1%	-4%
O=C(CSc1ccc2nnc(-c3cccnc3)n2n1)NCc1ccco1	-17%	1%	-4%	x	-92%
O=C(C[n+]1cc(-c2ccc(Cl)cc2)n2c1CCC2)Nc1nc(-c2ccccc2)cs1	u	0%	19%	u	10%
CCOc1cccc(-c2c(C(=O)N/N=C/c3ccoc3)nnn2-c2nonc2N)c1	u	-4%	0%	4%	10%
CC1CCN(C(=O)CC#N)CC1	19%	0%	1%	1%	0%
COC(=O)[C@H](CC(C)C)NS(=O)(=O)N(Cc1ccccc1)[C@@H](CC(C)C)C(=O)OC	u	-3%	-5%	8.3µM*	x
CCSc1nnc(Cn2c(=O)sc3ccccc32)n1-c1ccc(OC)cc1	u	12%	-6%	-12%	-1%
CCOC(=O)C1(CC2CC2)CCN(Cc2cc(Cl)c(O)c(OC)c2)CC1	0.37µM*	-1%	-3%	u	2%
c1ccc(-c2cn(-c3ccccc3)c3[n+]2CCS3)cc1	u	0%	5%	u	x
COc1ccc(OC)c(C=C2CCc3ccccc3C2=O)c1	x	x	-5%	x	x
CN(C)CCCN(C(=O)c1ccc2c(c1)CCCC2)c1nc2cc3c(cc2s1)OCO3	2.3µM*	-5%	1%	12µM*	3%
Cc1ccc2[nH]c(=O)c(C(c3nnnn3CC3CCCO3)N3CCCc4ccccc43)cc2c1 (stereo unspecified)	20%	0%	-12%	13µM*	u

Compound activity as filed in PubChem BioAssay.
